Reference: PubChem BioAssay (EPA / NIEHS)
Records with an inconclusive call do not appear. Calls of active or inactive are those of the source. The calls were made as follows, unless noted: active = hit-call score of the fitted dose curve at least 0.9, where 1 is the maximum; inactive = score below 0.9.

Tests used:
[1] = ATG_NFI_CIS: Attagene CIS-FACTORIAL HepG2 Assay for human Nuclear Factor I (NFI) (AID 2282989); settings: HepG2 cis-regulatory reporter, NFI response element transcription; actives raise or lower the signal
How it was run: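 Multiplexed cis-reporter system in human HepG2 cells reports native TF activity as reporter mRNA induction 24 h post-dose. Fragments labelled with 6-FAM, HpaI-digested and resolved by capillary electrophoresis; activity fitted both directions versus DMSO.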

[2] = target: Myc proto-oncogene protein (Homo sapiens) (UniProt P01106); test: ATG_Myc_CIS: Attagene CIS-FACTORIAL HepG2 Assay for human Myelocytomatosis (Myc) Proto-Oncogene Transcription Factor (AID 2282990); settings: HepG2, Attagene cis-reporter transcription factor activity; actives raise or lower the signal
Chain of Myc proto-oncogene protein (Homo sapiens) (P01106 whole entry, looked up, the tested form may be a part): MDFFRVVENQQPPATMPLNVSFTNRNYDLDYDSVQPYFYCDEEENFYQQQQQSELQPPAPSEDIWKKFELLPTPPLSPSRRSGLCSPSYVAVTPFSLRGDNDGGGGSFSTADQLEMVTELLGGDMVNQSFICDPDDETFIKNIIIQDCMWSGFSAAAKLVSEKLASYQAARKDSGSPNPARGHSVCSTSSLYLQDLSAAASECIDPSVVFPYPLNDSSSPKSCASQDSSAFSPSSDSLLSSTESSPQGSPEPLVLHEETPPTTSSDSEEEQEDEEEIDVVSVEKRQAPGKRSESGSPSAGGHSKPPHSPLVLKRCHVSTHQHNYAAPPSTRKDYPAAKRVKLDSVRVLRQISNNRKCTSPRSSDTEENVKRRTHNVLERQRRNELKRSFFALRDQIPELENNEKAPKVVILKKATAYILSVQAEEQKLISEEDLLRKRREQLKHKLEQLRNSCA
How it was run: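 After 24 h chemical treatment of HepG2 cells carrying multiplexed cis-regulated reporter constructs, reporter transcripts quantified by RT-PCR and capillary electrophoresis of fluorescent fragments. Gain or loss fitted against DMSO baseline.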

[3] = ATG_NF_kB_CIS: Attagene CIS-FACTORIAL HepG2 Assay for human Nuclear Factor Kappa B (NF-kB) (AID 2282991); settings: HepG2 Attagene cis-factorial NF-kB reporter mRNA; actives raise or lower the signal
How it was run: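 HepG2 cells transiently transfected with multiplexed cis-element reporter units measuring endogenous transcription factor activity; reporter mRNA read 24 h after dosing by RT-PCR, fluorescent labelling, HpaI digestion and capillary electrophoresis. Bidirectional fit against DMSO baseline.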

[4] = ATG_NRF2_ARE_CIS: Attagene CIS-FACTORIAL HepG2 Assay for human Nuclear Factor Erythroid 2 Related Factor 2 (NFR2) response to Antioxidant Response Elements (ARE) (AID 2282992); settings: HepG2 Attagene ARE/NRF2 reporter, transcription factor activity; actives raise or lower the signal;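 as to AC50: reporter mRNA level measured by RT-PCR and capillary electrophoresis fluorescence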
How it was run: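 Multiplexed reporter mRNA profiling in HepG2 after a 24 h chemical exposure. Curves fitted in both directions relative to DMSO negative control.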

[5] = ATG_Oct_MLP_CIS: Attagene CIS-FACTORIAL HepG2 Assay for human Octamer-Binding Transcription Factor (Oct) (AID 2282993); settings: HepG2 Attagene cis-factorial Oct reporter, mRNA; actives raise or lower the signal
How it was run: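 After 24 h compound exposure, transfected HepG2 cells were lysed for total RNA; reporter-specific cDNA was PCR-amplified, fluorescently labelled and sized by capillary electrophoresis. Bidirectional curve fitting used DMSO as baseline.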

[6] = target: Cellular tumor antigen p53 (Homo sapiens) (UniProt P04637); test: ATG_p53_CIS: Attagene CIS-FACTORIAL HepG2 Assay for human p53 Transcription Factor (AID 2282994); settings: HepG2 p53 cis-element reporter, Attagene mRNA; actives raise or lower the signal
Chain of Cellular tumor antigen p53 (Homo sapiens) (P04637 whole entry, looked up): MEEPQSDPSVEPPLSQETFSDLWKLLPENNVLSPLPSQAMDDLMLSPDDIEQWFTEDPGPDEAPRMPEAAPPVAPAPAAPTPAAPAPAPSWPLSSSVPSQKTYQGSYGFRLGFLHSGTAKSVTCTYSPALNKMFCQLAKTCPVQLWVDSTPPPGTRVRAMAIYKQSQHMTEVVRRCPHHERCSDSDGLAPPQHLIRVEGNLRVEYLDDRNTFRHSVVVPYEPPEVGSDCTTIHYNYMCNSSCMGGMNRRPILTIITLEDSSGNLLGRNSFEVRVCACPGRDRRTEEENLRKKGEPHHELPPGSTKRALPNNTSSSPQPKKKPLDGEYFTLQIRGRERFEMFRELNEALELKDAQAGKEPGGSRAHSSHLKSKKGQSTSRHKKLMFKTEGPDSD
How it was run: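 Multiplexed reporter mRNA assay in human HepG2 liver cells; cis-regulated units report endogenous factor activity. Values come from bidirectional curve fitting against DMSO negative control after 24 h treatment.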

[7] = target: human Peroxisome Proliferator-activated Receptor delta (PPARd), PPARD (gene 5467) (UniProt Q03181); test: ATG_PPARd_TRANS: Attagene TRANS-FACTORIAL HepG2 Assay for human Peroxisome Proliferator-activated Receptor delta (PPARd) (AID 2283002; active = hit-call score of the fitted dose curve at least 0.9, where 1 is the maximum)
Chain of human Peroxisome Proliferator-activated Receptor delta (PPARd), PPARD (gene 5467) (Q03181 whole entry, looked up, the tested form may be a part): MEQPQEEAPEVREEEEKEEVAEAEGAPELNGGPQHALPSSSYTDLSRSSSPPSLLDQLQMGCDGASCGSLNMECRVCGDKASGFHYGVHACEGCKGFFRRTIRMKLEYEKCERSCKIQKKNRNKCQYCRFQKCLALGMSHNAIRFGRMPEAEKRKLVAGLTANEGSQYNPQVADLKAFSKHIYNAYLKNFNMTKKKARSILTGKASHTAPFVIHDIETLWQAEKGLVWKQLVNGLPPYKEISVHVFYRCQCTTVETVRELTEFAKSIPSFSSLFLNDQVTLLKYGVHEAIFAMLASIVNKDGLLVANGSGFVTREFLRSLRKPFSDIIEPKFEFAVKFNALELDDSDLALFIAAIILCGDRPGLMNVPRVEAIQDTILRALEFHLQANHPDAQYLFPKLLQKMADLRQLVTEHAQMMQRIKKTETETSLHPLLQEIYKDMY
How it was run: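 Read-out is induced reporter mRNA, quantified by RT-PCR with fluorescent labelling and capillary electrophoresis after 24 h dosing. Cells are HepG2 transiently carrying multiple GAL4-UAS reporter units driven by exogenous NR-GAL4 chimeras; DMSO serves as baseline.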

[8] = target: Peroxisome proliferator-activated receptor gamma (Homo sapiens) (UniProt P37231); test: ATG_PPARg_TRANS: Attagene TRANS-FACTORIAL HepG2 Assay for human Peroxisome Proliferator-activated Receptor-gamma (PPARg) (AID 2283007; active = hit-call score of the fitted dose curve at least 0.9, where 1 is the maximum)
Chain of Peroxisome proliferator-activated receptor gamma (Homo sapiens) (P37231 whole entry, looked up, the tested form may be a part): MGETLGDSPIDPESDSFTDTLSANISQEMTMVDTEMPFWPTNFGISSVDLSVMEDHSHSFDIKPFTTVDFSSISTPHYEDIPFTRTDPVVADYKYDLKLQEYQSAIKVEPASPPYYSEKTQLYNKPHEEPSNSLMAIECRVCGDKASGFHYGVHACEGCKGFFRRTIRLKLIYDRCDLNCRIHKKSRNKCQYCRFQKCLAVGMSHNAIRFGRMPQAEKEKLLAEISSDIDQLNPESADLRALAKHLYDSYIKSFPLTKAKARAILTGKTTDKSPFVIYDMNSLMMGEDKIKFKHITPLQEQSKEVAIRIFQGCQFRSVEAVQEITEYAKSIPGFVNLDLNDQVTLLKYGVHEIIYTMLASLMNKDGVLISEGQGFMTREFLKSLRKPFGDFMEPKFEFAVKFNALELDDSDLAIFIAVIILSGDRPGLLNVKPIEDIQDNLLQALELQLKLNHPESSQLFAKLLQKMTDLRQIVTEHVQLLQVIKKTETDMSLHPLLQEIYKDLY
How it was run: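 HepG2 cells transiently transfected with multiplexed GAL4-UAS reporter units and exogenous chimeric NR-Gal4 proteins; reporter mRNA quantified after 24 h compound exposure by RT-PCR, fluorescent labelling, HpaI digestion and capillary electrophoresis; gain-of-signal fitted versus DMSO baseline.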

[9] = target: Nuclear receptor subfamily 1 group I member 2 (Homo sapiens) (UniProt O75469); test: ATG_PXR_TRANS: Attagene TRANS-FACTORIAL HepG2 Assay for human Pregnane X Receptor (PXR) (AID 2283008; active = hit-call score of the fitted dose curve at least 0.9, where 1 is the maximum)
Chain of Nuclear receptor subfamily 1 group I member 2 (Homo sapiens) (O75469 whole entry, looked up, the tested form may be a part): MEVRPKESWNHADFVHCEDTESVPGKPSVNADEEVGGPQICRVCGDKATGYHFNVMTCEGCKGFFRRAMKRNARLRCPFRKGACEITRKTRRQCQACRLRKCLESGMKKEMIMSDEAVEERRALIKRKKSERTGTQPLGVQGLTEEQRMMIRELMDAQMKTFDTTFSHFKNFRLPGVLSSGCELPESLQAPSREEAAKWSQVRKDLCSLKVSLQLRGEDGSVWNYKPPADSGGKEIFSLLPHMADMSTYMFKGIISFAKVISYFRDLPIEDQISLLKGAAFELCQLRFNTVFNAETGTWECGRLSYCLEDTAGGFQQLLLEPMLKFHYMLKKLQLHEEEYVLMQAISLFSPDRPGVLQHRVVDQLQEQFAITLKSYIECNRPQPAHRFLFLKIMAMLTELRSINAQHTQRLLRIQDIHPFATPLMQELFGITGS
How it was run: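 Measures mRNA induction of a GAL4-UAS-driven reporter in human HepG2 cells transiently expressing PXR fused to Gal4, following 24 h treatment. DMSO served as negative control and baseline.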

[10] = target: human Retinoic Acid Receptor beta (RARb), RARB (gene 5915) (UniProt P10826); test: ATG_RARb_TRANS: Attagene TRANS-FACTORIAL HepG2 Assay for human Retinoic Acid Receptor beta (AID 2283004; active = hit-call score of the fitted dose curve at least 0.9, where 1 is the maximum)
Chain of human Retinoic Acid Receptor beta (RARb), RARB (gene 5915) (P10826 whole entry, looked up, the tested form may be a part): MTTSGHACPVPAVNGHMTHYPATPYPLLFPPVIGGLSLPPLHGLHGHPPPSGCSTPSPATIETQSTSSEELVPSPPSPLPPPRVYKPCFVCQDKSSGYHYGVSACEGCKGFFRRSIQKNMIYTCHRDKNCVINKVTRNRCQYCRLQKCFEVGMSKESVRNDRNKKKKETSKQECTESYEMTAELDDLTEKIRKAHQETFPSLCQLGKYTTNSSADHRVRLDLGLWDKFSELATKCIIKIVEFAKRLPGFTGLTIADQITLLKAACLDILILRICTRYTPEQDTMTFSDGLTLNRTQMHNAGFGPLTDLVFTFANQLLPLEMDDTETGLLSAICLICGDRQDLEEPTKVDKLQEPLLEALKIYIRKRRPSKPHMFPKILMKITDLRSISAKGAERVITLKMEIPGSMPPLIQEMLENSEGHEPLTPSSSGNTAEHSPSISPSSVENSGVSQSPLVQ
How it was run: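 HepG2, transient MRTU transfection, NR–Gal4 chimera, 24 h treatment; RT-PCR plus CE fluorescence detection of reporter mRNA; gain of signal vs DMSO.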

[11] = target: Retinoic acid receptor alpha (Homo sapiens) (UniProt P10276); test: ATG_RARa_TRANS: Attagene TRANS-FACTORIAL HepG2 Assay for human Retinoic Acid Receptor alpha (RARa) (AID 2283005; active = hit-call score of the fitted dose curve at least 0.9, where 1 is the maximum;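 as to AC50: potency for increased reporter signal meaning RARa activation over DMSO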)
Chain of Retinoic acid receptor alpha (Homo sapiens) (P10276 whole entry, looked up, the tested form may be a part): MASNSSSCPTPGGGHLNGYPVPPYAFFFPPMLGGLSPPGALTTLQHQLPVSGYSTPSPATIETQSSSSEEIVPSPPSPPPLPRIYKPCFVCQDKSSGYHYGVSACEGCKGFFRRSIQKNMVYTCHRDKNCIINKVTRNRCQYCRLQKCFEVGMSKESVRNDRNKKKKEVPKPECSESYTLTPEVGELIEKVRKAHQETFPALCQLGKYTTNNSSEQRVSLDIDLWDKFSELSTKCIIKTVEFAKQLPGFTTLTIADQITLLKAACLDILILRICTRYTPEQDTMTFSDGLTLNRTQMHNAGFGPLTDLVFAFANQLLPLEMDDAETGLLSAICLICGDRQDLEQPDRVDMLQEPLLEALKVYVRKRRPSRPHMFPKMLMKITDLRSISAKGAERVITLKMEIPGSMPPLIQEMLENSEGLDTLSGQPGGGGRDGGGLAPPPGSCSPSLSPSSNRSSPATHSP
How it was run: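 Reporter transcripts, measured by RT-PCR with fluorescent labeling and capillary electrophoresis after 24 h dosing, reflect activity of an exogenous human RARa–GAL4 fusion in transiently transfected HepG2. Fitted for increase relative to DMSO.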

[12] = target: human Retinoic Acid Receptor gamma (RARg), RARG (gene 5916) (UniProt P13631); test: ATG_RARg_TRANS: Attagene TRANS-FACTORIAL HepG2 Assay for human Retinoic Acid Receptor gamma (RARg) (AID 2283009; active = hit-call score of the fitted dose curve at least 0.9, where 1 is the maximum)
Chain of human Retinoic Acid Receptor gamma (RARg), RARG (gene 5916) (P13631 whole entry, looked up, the tested form may be a part): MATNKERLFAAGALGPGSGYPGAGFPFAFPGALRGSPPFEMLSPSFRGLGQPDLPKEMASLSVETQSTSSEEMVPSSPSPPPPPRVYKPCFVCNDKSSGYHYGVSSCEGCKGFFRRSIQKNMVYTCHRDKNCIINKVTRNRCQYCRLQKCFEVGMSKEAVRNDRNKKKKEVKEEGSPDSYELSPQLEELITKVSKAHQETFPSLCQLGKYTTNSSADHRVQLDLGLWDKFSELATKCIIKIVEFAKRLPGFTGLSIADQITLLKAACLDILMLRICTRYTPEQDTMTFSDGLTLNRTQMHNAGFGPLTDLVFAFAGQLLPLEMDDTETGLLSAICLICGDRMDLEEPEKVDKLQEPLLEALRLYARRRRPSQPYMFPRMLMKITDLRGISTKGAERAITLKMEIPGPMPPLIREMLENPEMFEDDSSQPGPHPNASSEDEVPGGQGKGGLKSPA
How it was run: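 HepG2 cells transiently transfected with multiplexed reporter units expressing chimeric RARg-GAL4 and GAL4-UAS-driven reporters; 24 h compound exposure. Reporter mRNA quantified by RT-PCR with fluorescent labelling and capillary electrophoresis; gain-of-signal fitted relative to DMSO baseline.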

[13] = target: human RAR-related Orphan Receptor beta (RORb), RORB (gene 6096) (UniProt Q92753); test: ATG_RORb_TRANS: Attagene TRANS-FACTORIAL HepG2 Assay for human RAR-related Orphan Receptor beta (RORb) (AID 2283010; active = hit-call score of the fitted dose curve at least 0.9, where 1 is the maximum)
Chain of human RAR-related Orphan Receptor beta (RORb), RORB (gene 6096) (Q92753 whole entry, looked up, the tested form may be a part): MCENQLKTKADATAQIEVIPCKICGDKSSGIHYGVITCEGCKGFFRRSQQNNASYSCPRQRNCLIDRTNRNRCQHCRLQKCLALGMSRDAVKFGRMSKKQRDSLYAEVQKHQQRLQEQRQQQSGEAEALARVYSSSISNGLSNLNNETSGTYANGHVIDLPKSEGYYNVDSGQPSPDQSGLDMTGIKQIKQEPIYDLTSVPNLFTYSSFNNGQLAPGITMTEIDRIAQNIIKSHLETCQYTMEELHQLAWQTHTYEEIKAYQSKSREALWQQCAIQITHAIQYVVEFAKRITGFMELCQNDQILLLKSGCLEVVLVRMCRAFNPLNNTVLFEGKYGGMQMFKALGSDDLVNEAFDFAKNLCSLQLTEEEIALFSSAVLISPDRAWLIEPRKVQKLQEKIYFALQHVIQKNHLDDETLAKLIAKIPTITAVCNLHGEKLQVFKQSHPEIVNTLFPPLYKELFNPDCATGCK
How it was run: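 HepG2 cells were transiently transfected with multiplexed GAL4-UAS reporter units expressing chimeric nuclear receptor–GAL4 proteins, then dosed for 24 h. Reporter mRNA was quantified by RT-PCR with fluorescent labelling and capillary electrophoresis; gain of signal was fitted relative to DMSO.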

[14] = target: human Peroxisome Proliferator-activated Receptor alpha (PPARa), PPARA (gene 5465) (UniProt Q07869); test: ATG_PPARa_TRANS: Attagene TRANS-FACTORIAL HepG2 Assay for human Peroxisome Proliferator-activated Receptor alpha (PPARa) (AID 2283001; active = hit-call score of the fitted dose curve at least 0.9, where 1 is the maximum)
Chain of human Peroxisome Proliferator-activated Receptor alpha (PPARa), PPARA (gene 5465) (Q07869 whole entry, looked up, the tested form may be a part): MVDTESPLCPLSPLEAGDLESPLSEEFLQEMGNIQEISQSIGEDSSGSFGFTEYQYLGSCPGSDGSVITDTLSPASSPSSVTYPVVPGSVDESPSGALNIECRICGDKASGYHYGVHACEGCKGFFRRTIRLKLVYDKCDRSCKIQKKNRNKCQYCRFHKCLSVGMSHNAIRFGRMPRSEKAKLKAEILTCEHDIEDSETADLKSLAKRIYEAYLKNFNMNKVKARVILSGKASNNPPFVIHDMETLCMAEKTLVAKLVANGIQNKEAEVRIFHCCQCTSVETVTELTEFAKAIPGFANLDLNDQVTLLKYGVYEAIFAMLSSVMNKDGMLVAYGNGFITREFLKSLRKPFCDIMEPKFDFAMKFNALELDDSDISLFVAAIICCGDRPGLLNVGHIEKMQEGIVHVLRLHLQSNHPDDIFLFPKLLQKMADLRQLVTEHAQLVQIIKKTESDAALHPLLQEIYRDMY
How it was run: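 Reporter transcripts from GAL4-UAS units in transfected HepG2 were quantified 24 h after dosing. Detection used reverse transcription, PCR, fluorescent primer extension and capillary electrophoresis, with DMSO as baseline.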

Measured: AC50

CCCOC(=O)c1c(Cl)c(Cl)c(Cl)c(Cl)c1C(=O)OCCC
inactive: [3] | [6] | [7]
active: [1] 156 µM | [2] 100 µM | [4] 55.3 µM | [5] 148 µM | [8] 5.66 µM | [9] 4.24 µM

CCC(Cl)C(Cl)C(Cl)CC(Cl)C(Cl)C(C)Cl (configuration not stated)
active: [4] 43.4 µM | [8] 22.3 µM | [9] 1.74 µM
inactive: [1] | [2] | [3] | [5] | [6] | [7]

C=CCCC(=O)/C=C/C1C(C)=CCCC1(C)C (configuration not stated)
active: [4] 110 µM | [8] 24.4 µM | [9] 2.37 µM
inactive: [1] | [2] | [3] | [5] | [6] | [7]

COc1cc(C(C)C)ccc1C
inactive: [1] | [2] | [3] | [4] | [5] | [6] | [7] | [10] | [11] | [12]

CC(C)CCCCCCc1ccc(OCCOCCO)cc1
inactive: [1] | [2] | [3] | [4] | [5] | [6] | [10] | [9] | [12]
active: [11] 10.2 µM

O=C1NC2NC(=O)NC2N1 (configuration not stated)
inactive: [1] | [2] | [3] | [4] | [6] | [7] | [11] | [8] | [13]
active: [5] 0.167 µM

CC(C)(CO)[C@@H](O)C(=O)NCCC(=O)O
inactive: [1] | [2] | [3] | [4] | [5] | [6] | [7] | [9] | [12]

CCCC(O)C(O)CO (configuration not stated)
inactive: [1] | [2] | [3] | [4] | [5] | [6] | [7] | [9] | [12] | [13]

ClC(c1ccccc1)(c1ccccc1)c1ccccc1
active: [9] 2.2 µM
inactive: [1] | [2] | [3] | [4] | [5] | [6] | [7] | [10] | [12]

N[C@@H](Cc1cc(I)c(Oc2cc(I)c(O)c(I)c2)c(I)c1)C(=O)O
inactive: [1] | [2] | [3] | [5] | [6] | [7] | [13]
active: [4] 36.5 µM | [8] 6.06 µM | [9] 3.79 µM

CC(=O)CC(=O)Nc1ccccc1
inactive: [1] | [2] | [3] | [4] | [5] | [14] | [7] | [8] | [9] | [13]

CCCCC(CC)COC(C)=O (configuration not stated)
inactive: [1] | [2] | [3] | [4] | [5] | [14] | [7] | [10] | [11] | [9] | [12]
